Data from PubChem BioAssay AID2100 (National Center for Advancing Translational Sciences (NCATS), 2009).
The whole screen tested about 300,000 compounds, of which about 1,200 (0.4%) were called active. Not shown: some 3% with an inconclusive outcome. This is one part of a sample in which actives are shown more often than they occur. Unmarked numbers belong to inactive results. The call rests on the fitted dose curve; in most records, active means well fitted inhibition curve with a large enough effect; inconclusive means small, poorly fitted or top-dose-only effect, or another doubt; inactive means no such curve, though single readings can be large or run the other way.

Biological target: Lysosomal alpha-glucosidase (Homo sapiens) (UniProt P10253)
Test: qHTS Assay for Inhibitors and Activators of Human alpha-Glucosidase Cleavage of Glycogen;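 further: the screen sought inhibitors and activators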;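 on activity change, negative = inhibition: 0% = full enzyme reaction and -100% = no-enzyme basal signal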
Details: recombinant GAA, glycogen substrate, Amplex Red glucose oxidase fluorescence; series mostly up to 76.3 µM; activity change, negative = inhibition: at the top concentration
Text: NIH Chemical Genomics Center [NCGC] NIH Molecular Libraries Probe Production Centers Network [MLPCN] MLPCN Grant: R03 MH084841-01 Assay Submitter (PI): Wei Zheng NCGC Assay Overview: Alpha-glucosidase is responsible for the hydrolysis of terminal, non-reducing 1,4-linked alpha-D-glucose residues, which releases alpha-D-glucose. It is a lysosomal hydrolase that is required for the degradation of a small percentage (1-3%) of cellular glycogen in humans. Deficiency of this enzyme results in glycogen-storage disease type II (GSDII), also referred to as Pompe disease, an autosomal recessive disorder. Structurally normal glycogen is accumulated in the lysosomes and cytoplasm in affected patients, primarily in muscle tissues. Excessive glycogen storage within lysosomes may interrupt normal functioning of other organelles and leads to cellular injury. In turn, this leads to enlargement and dysfunction of the entire organ involved (eg: cardiomyopathy and muscle weakness). It has been reported that the improper folding and trafficking of alpha-glucosidase resulting from genetic mutations may account for a significant number of Pompe patients. […] We optimized this alpha-glucosidase assay in 1536-well plate format for identification of novel small molecule inhibitors or activators with structures other than the sugar analogs in order to develop new pharmacological chaperones. Previous assays of alpha-Glucosidase have utilized a non-natural fluorescent substrate to probe enzyme activity. The present assay measures enzyme activity on glycogen using a coupled-assay system to glucose oxidase.
NCGC Assay Protocol Summary: This is an enzyme assay using glycogen from bovine liver (Sigma catalog #: G0885) as the substrate and recombinant human alpha-glucosidase as the enzyme preparation. Upon hydrolysis of the substrate, the glucose product can be detected using the Amplex Red Glucose Oxidase Assay Kit (Invitrogen catalog #: A22189). The product of this reaction can be read with a fluorescence plate reader with an excitation at 573 nm and an emission at 610 nm. Data were normalized to the controls for basal activity (without enzyme) and 100% activity (with enzyme). The AC50 values were determined from concentration-response data modeled with the standard Hill equation. Assay buffer for enzyme reaction: 50 mM citric acid (titrated with potassium phosphate to pH 5.0), 0.01% Tween-20 (pH 5.0 is an optimal condition for this enzyme assay) Assay buffer for Amplex Red reaction: Tris-HCl, pH 7.5 1536-well assay protocol for the alpha-glucosidase assay: (1) Add 2 ul/well alpha-glucosidase enzyme solution (4 nM final) (2) Add 23 nL compounds in DMSO solution. The final titration was 0.7 nM to 77 uM. (3) Add 1 ul of glycogen substrate solution (30 ug) (4) Incubate at 37 C for 40 min (5) Add 2 ul tris-HCl buffer with Amplex Red reagents (6) Incubate 45 min at room temperature. (7) Detect the assay plate in a ViewLux plate reader (PerkinElmer) with Ex=573 nm and Em=610nm. Keywords: Alpha-glucosidase, Pompe Disease, pharmacological chaperone, chaperone therapy, high throughput screening, alpha-glucosidase inhibitor, MLSMR, MLSCN, NIH Roadmap, qHTS and NCGC
Potency means the concentration at half of the fitted maximal effect.

First: CCS(=O)(=O)N1CCc2cc(C(=O)N3CCN(c4ccccc4OC)CC3)ccc21
Second: CCS(=O)(=O)N1CCc2cc(C(=O)NCc3ccc(OC)cc3)ccc21
The “activity change, negative = inhibition” value of the first is lower: -12.8% for the first, 14.8% for the second.

First: CCCOc1ccc(C2c3c(-c4ccccc4O)n[nH]c3C(=O)N2Cc2cccnc2)cc1 (stereo not drawn)
Second: CCOc1ccc(N(Cc2ccccc2)C(=O)c2nc(S(C)(=O)=O)ncc2Cl)cc1
The “activity change, negative = inhibition” value of the first is lower: -14.1% for the first, 13.6% for the second.

Compared with CCOc1ccc(CNC(=O)C2CCCN(S(=O)(=O)N(CC)c3ccc(OCC)cc3)C2)cc1 (stereo not drawn), COc1ccc(-c2cn3nc(N4CCCC(C(=O)NCCCOC(C)C)C4)sc3n2)cc1 (stereo not drawn) is higher in “activity change, negative = inhibition” value: -5.42% for the first, 4.17% for the second.

Compared with COc1ccccc1CNC(=O)c1ccc(NC(=O)N2CC(C)Sc3ccccc32)cc1 (stereo not drawn), O=C(Nc1ccc2nc(SCC(=O)N3CCCc4ccccc43)sc2c1)c1ccc(Cl)cc1 is higher in “activity change, negative = inhibition” value: -7.96% for the first, -2.34% for the second.

First: CCCOc1cccc(C(=O)Nc2cccc(NC(=O)c3ccc(C(C)(C)C)cc3)c2)c1
Second: Cc1cccc(NC(=O)c2cc3c(C)nn(-c4ccccc4)c3s2)c1
The “activity change, negative = inhibition” value of the first is lower: -11.6% for the first, -2.14% for the second.

Going from COc1ccc(CCNC(=O)c2cc(=O)c3c(C)cc(C)cc3o2)cc1OC to Cc1nn(C(C)C(=O)NCCc2ccccc2)c(=O)c2c1sc1ccccc12 (stereo not drawn), the “activity change, negative = inhibition” value falls from 12.6% to -10.3%.

Going from CCOC(=O)c1c(C)oc2ccc(N(C(=O)c3ccncc3)S(=O)(=O)c3ccc(CC)cc3)cc12 to CCC1CCCCN1S(=O)(=O)c1ccc(NC(=O)c2cc(=O)c3ccccc3o2)cc1 (stereo not drawn), the “activity change, negative = inhibition” value falls from -5.49% to -6.07%.

Going from CCN(CC)S(=O)(=O)c1nnc(NC(=O)COc2ccccc2Cl)s1 to Cc1ccccc1-c1nc(CS(=O)(=O)CC(=O)Nc2cc(Cl)cc(Cl)c2)c(C)o1, the “activity change, negative = inhibition” value falls from -4.77% to -7.14%.

Compared with Cc1cccc(NC(=O)N2CCC(CN3CCc4ccccc4C3)CC2)c1C, Cc1ccc(Cn2c(CCCNC(=O)C3CCCCC3)nc3ccccc32)cc1 is lower in “activity change, negative = inhibition” value: 9.41% for the first, -13.5% for the second.

Compared with COc1ccc2c(Sc3ccc(C)cc3)c(C(=O)NC(C)c3ccccc3)[nH]c2c1 (stereo not drawn), Cc1ccc(NC(=O)c2nc(S(=O)(=O)Cc3cccc(C)c3)ncc2Cl)cc1 is higher in “activity change, negative = inhibition” value: -10.9% for the first, 9.9% for the second.

Going from COC(=O)c1cc(S(=O)(=O)N2CCN(c3cc(Cl)ccc3C)CC2)c[nH]1 to COc1ccc(N2CCN(S(=O)(=O)c3ccc4c(c3)NC(=O)C(C)C(=O)N4)CC2)cc1 (stereo not drawn), the “activity change, negative = inhibition” value rises from 5.27% to 7.77%.

Compared with COC(=O)c1cc2occc2n1Cc1nc(-c2ccc(C)cc2)oc1C, Cc1ccc(CCNC(=O)C2CCN(c3nnc(-n4cccc4CNc4ccc(C)cc4)s3)CC2)cc1 is higher in “activity change, negative = inhibition” value: -11.8% for the first, -6.93% for the second.

First: CCOC(=O)c1c(NC(=O)/C(C#N)=C/c2ccccc2)sc2c1CCC2
Second: Cc1ccc(C)n1-c1nnc(N2CCC(C(=O)NCc3ccc(F)cc3)CC2)s1
The “activity change, negative = inhibition” value of the first is lower: 0.505% for the first, 5.06% for the second.

For Cc1cccc(OCC(=O)N(Cc2ccc(C(C)C)cc2)Cc2ccco2)c1C, the “activity change, negative = inhibition” value was 9.65%.

With COc1ccc(CNC(=O)c2ccc(NC(=O)N3CC4CCCN4c4ccccc43)cc2)cc1 (stereo not drawn) the Potency was 17.8 µM (active).
Cn1c(SCC(=O)N/N=C/c2ccc(O)c(O)c2)nc2ccccc21 was tested, and the Potency was 8.91 µM (active).
In the case of COc1ccc2c(c1)C(C)=CC(C)(C)N2C(=O)Nc1ccccc1, the Potency is reported as 35.5 µM (active).
With Cc1cc2cc3c(N)[nH]nc3nc2cc1C the Potency was 8.91 µM (active).
In the case of Oc1ccc(/C=N/Nc2ccc(C(F)(F)F)cn2)cc1O, the Potency is reported as 3.52 µM (active).
For CCN1C(=O)c2cccc3c(N)ccc1c23, the Potency was 28.2 µM (active).
CCOC(=O)c1c(/N=C/c2cc(C)ccc2O)sc2c1CCC2 was tested, and the Potency was 10 µM (active).
For COc1ccc(N2CCN(S(=O)(=O)c3ccc4c(c3)CC(=O)N4)CC2)cc1, the Potency was 59.8 µM (active).
For COc1cccc2c(N/N=C/c3ccco3)cc(C)nc12, the Potency was 8.84 µM (active).
For CCOc1ccc(CNC(=O)C2CCN(c3nnc(-n4cccc4CNc4ccc(C)cc4)s3)CC2)cc1OC, the Potency was 31.6 µM (active).
For CCn1c2ccccc2c2cc(NC(=S)N3CCOCC3)ccc21, the Potency was 12.5 µM (active).

First: COc1ccc(NC(=O)N2CCC(Cc3ccccc3)CC2)cc1
Second: O=C(Nc1ccccc1)Nc1ccc(C(F)(F)F)cn1
The “activity change, negative = inhibition” value of the first is higher: 17.3% [at 76.4 µM] for the first, 5.88% [at 76.4 µM] for the second.

Going from CCn1c(SCC(=O)N/N=C/c2ccncc2)nc2ccccc21 to Cc1ccc(/C=N/NC(=O)CSc2nc3ccccc3o2)cc1, the “activity change, negative = inhibition” value falls from 0.69% [at 76.4 µM] to -4.49% [at 76.4 µM].

First: COc1ccc2c(c1)C(C)=CC(C)(C)N2C(=O)CNCc1ccc2c(c1)OCO2
Second: CC1=CC(C)(C)N(C(=O)CSc2nnc(-c3ccccc3)o2)c2ccc(C)cc21
The “activity change, negative = inhibition” value of the first is lower: -16.1% [at 76.4 µM] for the first, -4.74% [at 76.4 µM] for the second.

First: Oc1ccc(Br)cc1/C=N/Nc1ccccn1
Second: Cc1cc(N/N=C/c2ccccc2F)c2ccccc2n1
The “activity change, negative = inhibition” value of the first is higher: -5.32% [at 76.4 µM] for the first, -19.4% [at 76.4 µM] for the second.

Compared with CN1C(=O)c2cccc3c(N)ccc(c23)C1=O, CCN1C(=O)c2cccc3c(S(=O)(=O)Nc4ccccc4O)ccc1c23 is lower in “activity change, negative = inhibition” value: 5.15% [at 76.4 µM] for the first, -4.12% [at 76.4 µM] for the second.

First: CCOC(=O)c1c(NC(=S)NC)sc2c1CCCC2
Second: CCn1c2ccccc2c2cc(NC(=O)CNC)ccc21
The “activity change, negative = inhibition” value of the first is higher: -1.18% [at 76.4 µM] for the first, -2.67% [at 76.4 µM] for the second.

Compared with O=C1CC(=O)Nc2cc(S(=O)(=O)N3CCN(c4cccc(C(F)(F)F)c4)CC3)ccc2N1, Cc1ccc2nc(C)cc(N/N=C/c3ccc(F)cc3)c2c1 is higher in “activity change, negative = inhibition” value: -10.2% [at 76.4 µM] for the first, -2.53% [at 76.4 µM] for the second.

For CCn1c2ccccc2c2cc(NC(=O)COC(=O)c3ccccc3Br)ccc21, the “activity change, negative = inhibition” value was 11.5% [at 76.4 µM].
